HSF-1 act: HSF-1 activators, primary screen, NIH3T3-HGL cells, MG132 stress, luminescence, single point | NIH3T3-HGL HSF-1 luciferase reporter, 8 h; 100% = twice DMSO control signal | activation, % at 9 µM | 300,000 tested, 1.7% active | AID 504408, 2011;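 active means mean replicate activation of at least 50% with a set share of replicates each reaching 50%; inconclusive means only one of those two conditions met; inactive means mean below 50% and too few replicates reaching it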
Hsp70 act: Hsp70 transcriptional activators, primary screen, cell-based, HeLa, Hsp70 promoter luciferase, luminescence, 10 µM | HeLa Hsp70 promoter luciferase reporter; scaled: vehicle 0, proteasome-inhibitor control 100% | activation, % at 10 µM | 200,000 tested, 0.04% active;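 active means activation above the mean across all tested compounds plus 3 SD, cutoff set per campaign, cut at about 5.5% in these data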
S1P4 agonist: S1P4 receptor agonists, primary screen, cell-based. Sphingosine 1-phosphate receptor 4 (Homo sapiens), O95977. S1P4-expressing cell line, agonist reporter assay. activation, % at 4.98 µM. 220,000 tested, 0.35% active. AID 1509, 2009; in the data active means activation above about 11%
Target sequence (O95977 whole entry, looked up): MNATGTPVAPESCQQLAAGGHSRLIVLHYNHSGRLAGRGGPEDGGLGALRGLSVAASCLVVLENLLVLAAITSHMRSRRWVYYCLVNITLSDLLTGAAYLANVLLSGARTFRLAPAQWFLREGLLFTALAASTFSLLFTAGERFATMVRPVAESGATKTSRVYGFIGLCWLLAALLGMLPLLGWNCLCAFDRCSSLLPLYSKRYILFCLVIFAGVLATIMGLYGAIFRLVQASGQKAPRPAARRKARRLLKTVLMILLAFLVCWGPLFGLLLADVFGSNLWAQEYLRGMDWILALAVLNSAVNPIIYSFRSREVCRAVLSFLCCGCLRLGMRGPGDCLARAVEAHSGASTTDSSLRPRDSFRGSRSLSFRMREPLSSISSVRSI
S1P4 antagonist: S1P4 receptor antagonists, primary screen, cell-based; Sphingosine 1-phosphate receptor 4 (Homo sapiens), O95977; S1P4-expressing cells, antagonist mode, reporter read-out; inhibition, % at 4.98 µM; 220,000 tested, 0.26% active; AID 1510, 2009; in the data active means inhibition above about 29%
S1P3 antag: S1P3 receptor antagonists, primary screen, cell-based | 170,000 tested, 0.27% active | Sphingosine 1-phosphate receptor 3 (Homo sapiens), Q99500 | inhibition, % at 4.98 µM | CHO S1P3 NFAT-BLA reporter, FRET fluorescence, antagonist mode;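 active means inhibition above the plate cutoff, the mean inhibition of test wells on that plate plus 3 SD, cut at about 28% in these data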;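 further: cells challenged with S1P at its EC80 of 0.8 µM; blue over green emission ratio from cleaved BLA substrate after 4 h stimulation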
HSF1 inhib: HSF1 inhibitors in luciferase reporter cells, primary screen, cell-based, NIH3T3, luminescence; activity change, negative = inhibition, % at 7.5 µM (by protocol); 300,000 tested, 0.77% active; NIH3T3-HGL HSE-luciferase, MG132-induced, luminescence 8 h; hits give low values; AID 2098, 2009;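 active means more than half of replicate wells show activity change below -50%, luminescence cut by over half; inconclusive means some wells, but at most half, below -50%; inactive means no replicate well below -50%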;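 further: luciferase reports HSF-1 transcriptional activity via heat shock element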
Hits are given with their value. An excerpt weighted towards active compounds, which were near 2.9% of everything screened.

`COc1ccc(C(=O)Nn2c(SCC(=O)c3ccc(Cl)cc3)nc3ccccc3c2=O)cc1` gave HSF-1 act inactive, Hsp70 act inactive, S1P4 agonist inactive, S1P4 antagonist inactive and HSF1 inhib -71.
For O=S(=O)(Cc1cc(-c2ccc(Cl)cc2)no1)c1ccccc1 the results were HSF-1 act inactive, Hsp70 act inactive, S1P4 agonist inactive, S1P4 antagonist inactive and HSF1 inhib inactive.
CC(=O)OCC(=O)NCC(=O)c1c[nH]c2ccccc12 was read as HSF-1 act inactive, Hsp70 act inactive, S1P4 agonist inactive, S1P4 antagonist inactive, S1P3 antag inactive and HSF1 inhib -61.
Clc1ccc(OCc2nnc(-c3ccccc3Br)o2)c(Cl)c1 was read as HSF-1 act 61, Hsp70 act inactive, S1P4 agonist inactive, S1P4 antagonist inactive, S1P3 antag inactive and HSF1 inhib inactive.
O=C(NCCN1CCN(C(=O)c2ccc(Br)cc2)CC1)c1ccc(Br)cc1 was read as HSF-1 act 68 and HSF1 inhib inactive.
CCCCC(=O)Nc1sc(C(=O)N(CC)CC)c(C)c1C(=O)OC was read as HSF-1 act inactive, Hsp70 act inactive, S1P4 agonist inactive, S1P4 antagonist inactive and HSF1 inhib -88.
O/N=C(/CCc1ccccc1)c1ccc2c(c1)OCCO2 was read as HSF-1 act 55, Hsp70 act inactive, S1P4 agonist inactive, S1P4 antagonist inactive, S1P3 antag inactive and HSF1 inhib inactive.
For COc1ccc(/C=C2\Cc3ccccc3C2=O)cc1OC the results were HSF-1 act inactive, S1P4 agonist inactive, S1P4 antagonist inactive, S1P3 antag inactive and HSF1 inhib inactive.
COc1ccc(C2C(C#N)=C(N)Oc3cc(C)[nH]c(=O)c32)c(OC)c1OC (stereo unspecified) was read as Hsp70 act inactive, S1P4 agonist inactive and S1P4 antagonist inactive.
For COc1ccc2c(C)nc(Nc3nc(C)cc(=O)[nH]3)nc2c1 the results were Hsp70 act inactive, S1P4 agonist inactive, S1P4 antagonist inactive and S1P3 antag inactive.
Oc1ccc(-c2cnc(-c3ccc(O)cc3)nc2)cc1 was read as HSF-1 act 67 and HSF1 inhib inactive.
For CN(C(=O)COC(=O)c1ccc(C(C)(C)C)cc1)C1CCS(=O)(=O)C1 (stereo unspecified) the results were HSF-1 act inactive and HSF1 inhib inactive.
Screening NS(=O)(=O)c1ccc(N/N=C/c2ccc3c(c2)OCO3)c([N+](=O)[O-])c1 returned HSF-1 act inactive, Hsp70 act inactive, S1P4 agonist inactive, S1P4 antagonist inactive, S1P3 antag inactive and HSF1 inhib inactive.
`Cc1cc(-n2cnnn2)ccc1C(C)C` gave HSF-1 act inactive, Hsp70 act inactive, S1P4 agonist inactive, S1P4 antagonist inactive, S1P3 antag inactive and HSF1 inhib inactive.
For O=[N+]([O-])c1cc(/C=N\Nc2nccs2)ccc1O the results were HSF-1 act inactive, Hsp70 act inactive, S1P4 agonist inactive, S1P4 antagonist inactive and HSF1 inhib inactive.
CCOC(=O)C1=C(c2ccccc2)NC(=O)NC1c1ccsc1 (stereo unspecified) was read as HSF-1 act inactive and HSF1 inhib -51.
`c1ccc(-c2ccc(-c3nc(-c4ccccn4)no3)cc2)cc1` gave HSF-1 act inactive, Hsp70 act inactive, S1P4 agonist inactive, S1P4 antagonist inactive and HSF1 inhib -88.
Screening Cc1ccc(Cl)cc1NC(=O)C[n+]1ccc(Cc2ccc([N+](=O)[O-])cc2)cc1 returned HSF-1 act 65, Hsp70 act inactive, S1P4 agonist inactive, S1P4 antagonist inactive, S1P3 antag inactive and HSF1 inhib inactive.
For O=C1CCC(=O)N1c1ccc(-c2nc3ccccc3s2)cc1 the results were HSF-1 act inactive, Hsp70 act inactive, S1P4 agonist inactive, S1P4 antagonist inactive, S1P3 antag inactive and HSF1 inhib -72.
For Cc1nn(CC(=O)NCCCc2ccccc2)c(C)c1[N+](=O)[O-] the results were HSF-1 act inactive, Hsp70 act inactive, S1P4 agonist inactive, S1P4 antagonist inactive, S1P3 antag inactive and HSF1 inhib inactive.
`CCOc1cc(/C=C2\CCC/C(=C\c3cc(Cl)c(O)c(OCC)c3)C2=O)cc(Cl)c1O` gave HSF-1 act 316, Hsp70 act inactive, S1P4 agonist inactive, S1P4 antagonist inactive and HSF1 inhib inactive.
Screening O=C(CC(c1ccco1)S(=O)(=O)c1ccccc1)c1ccc(F)cc1 (stereo unspecified) returned HSF-1 act 220, Hsp70 act inactive, S1P4 agonist inactive, S1P4 antagonist inactive and HSF1 inhib inactive.
Screening Cc1ccc(F)cc1NC(=O)CCNC(=O)c1ccc([N+](=O)[O-])cc1 returned HSF-1 act inactive and HSF1 inhib -68.
Screening CC1CCCC(NC(=O)C2N(CCCN3CCCC3)C(=O)C3C(C(=O)Nc4cccc(Cl)c4)C4C=CC32O4)C1C (stereo unspecified) returned HSF-1 act inactive and HSF1 inhib inactive.
Screening Cn1nc(-c2ccccc2)cc1NC(=O)C1CCCCC1 returned HSF-1 act inactive, S1P4 agonist inactive, S1P4 antagonist inactive, S1P3 antag inactive and HSF1 inhib inactive.
For Cc1cc(SCc2cccc(Cl)c2)nc(=O)[nH]1 the results were HSF-1 act inactive and HSF1 inhib inactive.
CC(=O)Nc1cccc(NC(=O)CSc2nnc3ccc(-c4cccnc4)nn23)c1 was read as HSF-1 act inactive and HSF1 inhib inactive.
For Cn1cc(C(=O)N/N=C/c2cccc(O)c2)ccc1=O the results were HSF-1 act inactive, Hsp70 act inactive, S1P4 agonist inactive, S1P4 antagonist inactive, S1P3 antag inactive and HSF1 inhib inactive.
`NC(=O)c1cccc(S(=O)(=O)N2CCCCC2)c1` gave HSF-1 act inactive, Hsp70 act inactive, S1P4 agonist inactive, S1P4 antagonist inactive, S1P3 antag inactive and HSF1 inhib inactive.
For COc1cc(-c2nnc(SC/C=C/c3ccccc3)n2N)cc(OC)c1OC the results were HSF-1 act 79, Hsp70 act inactive, S1P4 agonist inactive, S1P4 antagonist inactive and HSF1 inhib inactive.
For CC(=O)C1=C(O)C(=O)N(c2ccc(Br)cc2)C1c1ccc(Br)cc1 (stereo unspecified) the results were HSF-1 act inactive and HSF1 inhib inactive.
`O=[N+]([O-])c1ccc(Cl)c(/C=N/n2c(-c3ccncc3)n[nH]c2=S)c1` gave HSF-1 act 242.8, S1P4 agonist inactive, S1P4 antagonist inactive, S1P3 antag inactive and HSF1 inhib inactive.
`CC1(C)CC(=O)C(C=Nc2ccc3cn[nH]c3c2)=C(O)C1` gave HSF-1 act 54.2, Hsp70 act inactive, S1P4 agonist inactive, S1P4 antagonist inactive, S1P3 antag inactive and HSF1 inhib inactive.

Source: PubChem
